Results taken from PubChem BioAssay AID1159580 (chemical genetic matrix, 2015).
Out of some 5,500 compounds screened, about 2,000 (36%) were called active. Roughly 18% stayed inconclusive and do not appear here. The list shows a part of the results. Unmarked numbers belong to inactive results. No stated cut-off is given here; in the data, active means normalized growth mostly below about 0.91 (no sharp cut-off); inconclusive means no clear call, values can overlap the other calls; inactive means mostly above about 0.92.

Experiment: chemical genetic growth profiling, strain panel (AID 1159580);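 further: tested at 20 µM; growth read once vehicle control cultures reached saturation at 30 °C; 1 = growth at the plate median or of vehicle wells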
Settings: growth OD

CCCc1occc(=O)c1/C=C/O
normalized growth (S. cerevisiae deletion strains, locus YAL013W, strain DEP1, stronger effect = lower value): 0.98
normalized growth (S. cerevisiae deletion strains, locus YBR021W, strain FUR4, stronger effect = lower value): 0.999
normalized growth (S. cerevisiae deletion strains, locus YBR229C, strain ROT2, stronger effect = lower value): 0.987
normalized growth (S. cerevisiae deletion strains, locus YCL029C, strain bik1, stronger effect = lower value): 0.97
normalized growth (S. cerevisiae deletion strains, locus YDL035C, strain GPR1, stronger effect = lower value): 0.981
normalized growth (S. cerevisiae deletion strains, locus YDL074C, strain BRE1, stronger effect = lower value): 1.01
normalized growth (S. cerevisiae deletion strains, locus YDL101C, strain DUN1, stronger effect = lower value): 0.982
normalized growth (S. cerevisiae deletion strains, locus YDL134C, strain PPH21, stronger effect = lower value): 0.939
normalized growth (S. cerevisiae deletion strains, locus YDL185W, strain tfp1, stronger effect = lower value): 0.97
normalized growth (S. cerevisiae deletion strains, locus YDL192W, strain arf1, stronger effect = lower value): 0.923
normalized growth (S. cerevisiae deletion strains, locus YDR101C, strain arx1, stronger effect = lower value): 0.943
normalized growth (S. cerevisiae deletion strains, locus YDR150W, strain NUM1, stronger effect = lower value): 0.983
normalized growth (S. cerevisiae deletion strains, locus YDR162C, strain NBP2, stronger effect = lower value): 0.927
normalized growth (S. cerevisiae deletion strains, locus YDR318W, strain mcm21, stronger effect = lower value): 0.942
normalized growth (S. cerevisiae deletion strains, locus YDR388W, stronger effect = lower value): 0.964
normalized growth (S. cerevisiae deletion strains, locus YDR502C, strain sam2, stronger effect = lower value): 0.913 (active)
normalized growth (S. cerevisiae deletion strains, locus YEL061C, strain CIN8, stronger effect = lower value): 0.98
normalized growth (S. cerevisiae deletion strains, locus YER110C, stronger effect = lower value): 0.963
normalized growth (S. cerevisiae deletion strains, locus YER155C, strain BEM2, stronger effect = lower value): 0.967
normalized growth (S. cerevisiae deletion strains, locus YER167W, strain BCK2, stronger effect = lower value): 0.936
normalized growth (S. cerevisiae deletion strains, locus YGL078C, strain dbp3, stronger effect = lower value): 1
normalized growth (S. cerevisiae deletion strains, locus YGL086W, strain mad1, stronger effect = lower value): 0.979
normalized growth (S. cerevisiae deletion strains, locus YGL248W, strain PDE1, stronger effect = lower value): 0.949
normalized growth (S. cerevisiae deletion strains, locus YGR078C, strain PAC10, stronger effect = lower value): 0.964
normalized growth (S. cerevisiae deletion strains, locus YGR135W, strain pre9, stronger effect = lower value): 0.948
normalized growth (S. cerevisiae deletion strains, locus YGR252W, strain gcn5, stronger effect = lower value): 0.925
normalized growth (S. cerevisiae deletion strains, locus YHR030C, strain SLT2, stronger effect = lower value): 0.986
normalized growth (S. cerevisiae deletion strains, locus YHR079C, strain IRE1 (second series), stronger effect = lower value): 0.959
normalized growth (S. cerevisiae deletion strains, locus YHR094C, strain hxt1, stronger effect = lower value): 0.957
normalized growth (S. cerevisiae deletion strains, locus YHR129C, strain ARP1, stronger effect = lower value): 0.974
normalized growth (S. cerevisiae deletion strains, locus YHR200W, strain rpn10, stronger effect = lower value): 0.95
normalized growth (S. cerevisiae deletion strains, locus YIL066C, strain RNR3, stronger effect = lower value): 0.97
normalized growth (S. cerevisiae deletion strains, locus YIL073C, strain SPO22, stronger effect = lower value): 0.992
normalized growth (S. cerevisiae deletion strains, locus YIL125W, strain kgd1, stronger effect = lower value): 0.964
normalized growth (S. cerevisiae deletion strains, locus YIR030C, strain dcg1, stronger effect = lower value): 0.955
normalized growth (S. cerevisiae deletion strains, locus YJL095W, strain BCK1, stronger effect = lower value): 0.909
normalized growth (S. cerevisiae deletion strains, locus YJL134W, strain LCB3, stronger effect = lower value): 0.984
normalized growth (S. cerevisiae deletion strains, locus YJL168C, strain set2, stronger effect = lower value): 0.987
normalized growth (S. cerevisiae deletion strains, locus YJL187C, strain SWE1 (second series), stronger effect = lower value): 0.963
normalized growth (S. cerevisiae deletion strains, locus YJR043C, strain POL32, stronger effect = lower value): 0.943
normalized growth (S. cerevisiae deletion strains, locus YJR075W, strain HOC1, stronger effect = lower value): 0.945
normalized growth (S. cerevisiae deletion strains, locus YKL009W, strain mrt4, stronger effect = lower value): 1.02
normalized growth (S. cerevisiae deletion strains, locus YKL068W, stronger effect = lower value): 0.972
normalized growth (S. cerevisiae deletion strains, locus YKL085W, strain MDH1 (second series), stronger effect = lower value): 0.96
normalized growth (S. cerevisiae deletion strains, locus YKL085W, strain MDH1, stronger effect = lower value): 0.96
normalized growth (S. cerevisiae deletion strains, locus YKR001C, strain vps1, stronger effect = lower value): 0.85 (active)
normalized growth (S. cerevisiae deletion strains, locus YLR039C, strain RIC1, stronger effect = lower value): 0.929
normalized growth (S. cerevisiae deletion strains, locus YLR058C, strain SHM2, stronger effect = lower value): 0.973
normalized growth (S. cerevisiae deletion strains, locus YLR102C, strain apc9, stronger effect = lower value): 0.966
normalized growth (S. cerevisiae deletion strains, locus YLR262C, strain YPT6, stronger effect = lower value): 0.922
normalized growth (S. cerevisiae deletion strains, locus YLR268W, strain sec22, stronger effect = lower value): 0.98
normalized growth (S. cerevisiae deletion strains, locus YLR330W, strain CHS5, stronger effect = lower value): 0.969
normalized growth (S. cerevisiae deletion strains, locus YLR342W, strain FKS1 (second series), stronger effect = lower value): 0.982
normalized growth (S. cerevisiae deletion strains, locus YLR371W, strain rom2, stronger effect = lower value): 0.964
normalized growth (S. cerevisiae deletion strains, locus YLR418C, strain cdc73, stronger effect = lower value): 0.872
normalized growth (S. cerevisiae deletion strains, locus YML016C, strain PPZ1, stronger effect = lower value): 0.97
normalized growth (S. cerevisiae deletion strains, locus YML032C, strain rad52, stronger effect = lower value): 0.925
normalized growth (S. cerevisiae deletion strains, locus YML124C, strain tub3, stronger effect = lower value): 0.954
normalized growth (S. cerevisiae deletion strains, locus YMR078C, strain ctf18, stronger effect = lower value): 0.931
normalized growth (S. cerevisiae deletion strains, locus YMR223W, strain ubp8, stronger effect = lower value): 0.969
normalized growth (S. cerevisiae deletion strains, locus YMR263W, strain SAP30, stronger effect = lower value): 0.975
normalized growth (S. cerevisiae deletion strains, locus YMR307W, strain GAS1, stronger effect = lower value): 0.94
normalized growth (S. cerevisiae deletion strains, locus YNL067W, strain RPL9B, stronger effect = lower value): 0.962
normalized growth (S. cerevisiae deletion strains, locus YNL233W, strain BNI4, stronger effect = lower value): 0.962
normalized growth (S. cerevisiae deletion strains, locus YNL250W, strain rad50, stronger effect = lower value): 0.975
normalized growth (S. cerevisiae deletion strains, locus YNL271C, strain bni1, stronger effect = lower value): 0.972
normalized growth (S. cerevisiae deletion strains, locus YNL298W, strain CLA4, stronger effect = lower value): 0.976
normalized growth (S. cerevisiae deletion strains, locus YNL307C, strain MCK1, stronger effect = lower value): 0.956
normalized growth (S. cerevisiae deletion strains, locus YNL322C, strain KRE1, stronger effect = lower value): 0.986
normalized growth (S. cerevisiae deletion strains, locus YNR052C, strain pop2, stronger effect = lower value): 0.993
normalized growth (S. cerevisiae deletion strains, locus YOL006C, strain TOP1, stronger effect = lower value): 0.854
normalized growth (S. cerevisiae deletion strains, locus YOL012C, strain htz1): 1.14
normalized growth (S. cerevisiae deletion strains, locus YOL147C, strain pex11, stronger effect = lower value): 0.983
normalized growth (S. cerevisiae deletion strains, locus YOR061W, strain CKA2, stronger effect = lower value): 0.998
normalized growth (S. cerevisiae deletion strains, locus YOR069W, strain VPS5, stronger effect = lower value): 0.974
normalized growth (S. cerevisiae deletion strains, locus YOR136W, strain idh2, stronger effect = lower value): 0.985
normalized growth (S. cerevisiae deletion strains, locus YOR144C, strain elg1, stronger effect = lower value): 0.962
normalized growth (S. cerevisiae deletion strains, locus YOR184W, strain ser1, stronger effect = lower value): 0.922
normalized growth (S. cerevisiae deletion strains, locus YOR316C, strain cot1, stronger effect = lower value): 0.964
normalized growth (S. cerevisiae deletion strains, locus YPL241C, strain CIN2, stronger effect = lower value): 0.979
normalized growth (S. cerevisiae deletion strains, locus YPR119W, strain clb2, stronger effect = lower value): 0.964
normalized growth (S. cerevisiae deletion strains, locus YPR141C, strain kar3, stronger effect = lower value): 0.946
normalized growth (S. cerevisiae deletion strains, locus YPR163C, strain tif3, stronger effect = lower value): 0.986
normalized growth (S. cerevisiae deletion strains, locus YPR167C, strain met16, stronger effect = lower value): 0.958
normalized growth (S. cerevisiae deletion strains, strain wtn01, stronger effect = lower value): 0.995
normalized growth (S. cerevisiae strains, strain wild type, stronger effect = lower value): 0.968
